The assay in a line: compound effects on hepatocellular carcinoma cell viability – HepG2, calcein-AM fluorescence, 48 h, basal, profiling panel (AID 1164). Also: test concentration not given here. Conditions: higher = more signal.
Consider `COCCCNC(=O)[C@@]1(Sc2ccc(C)cc2)CC(=O)N(C2Cc3ccccc3C2)[C@@H]1c1ccc(CO)cc1I`, for which the z-score was -0.65. Turning to `CCCCC(CC)C(O)C1C=CC2C(=O)N(c3ccccc3)C(=O)C2N1Nc1ccc([N+](=O)[O-])cc1` (centres undefined), the z-score was -0.919. Turning to `CC(C)C(=C=CC[C@@H](O)c1ccccc1OCCO)C[C@@H](O)COCc1ccccc1`, the z-score is 0.146. Turning to `C[C@H]1C2=C3C(CC[C@H]4C(OCc5ccc(F)cc5C(F)(F)F)OC[C@](C)([C@@H]34)N(C(=O)OC(C)(C)C)C2)C2COC(=O)OCC21` (some centres undefined), the z-score is -0.659. As for `CCOC(=CC(=O)OC)CC(O)c1cccc(Cl)c1` (centres undefined), the z-score was -0.0117. The result for `COc1cc(OC)c(C(O)C2C=CC3C(=O)N(c4ccccc4)C(=O)C3N2Nc2ccc(C#N)cc2)cc1Br` (centres undefined) reads -0.268. Turning to `CN(C)CCCNC(=O)[C@@H]1c2ccccc2C(=O)N(CC23CC4CC(CC(C4)C2)C3)[C@H]1c1ccc(CO)cc1`, the z-score was -0.99. Consider `COc1cc2c(cc1OC)CN(C(=O)[C@H]1[C@@H]3C(=O)O[C@@H](c4ccccc4)[C@@H](c4ccccc4)N3[C@@H](c3ccc(OCCO)cc3)[C@]13C(=O)Nc1ccc(C#CCCO)cc13)CC2`, for which the z-score was -0.142. As to `COCCOC(=O)N1C(=O)[C@@]2(c3cc(C#CC4=CCCCC4)ccc31)[C@H](c1ccccc1OCCO)N1[C@H](c3ccccc3)[C@H](c3ccccc3)OC(=O)[C@H]1[C@@H]2C(=O)N1CCc2cc(OC)c(OC)cc2C1`, the z-score is 1.34.
